Results published in PubChem BioAssay.
For part of these data: Measured potencies and affinities stand elsewhere. Activity calls are given as the source filed them.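 The calls were made as follows, unless noted: active = fluorescence ratio normalized to control raised more than 50% in primary screen plus both repeat runs; inactive = the rest.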

How the values were obtained:
[1] = test system: TRPC4 beta (transient receptor potential cation channel C4), mouse; assay: activators of mouse TRPC4 channel, confirmation, cell-based, Fluo4 calcium, HEK293 TRPC4beta/mu-opioid, duplicates, 10 µM (AID 2426); details: Fluo4 calcium fluorescence, at 10 µM; stronger effect = higher value;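 as to activation: percent rise of integrated ratio over buffer wells lacking compound which define 0%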
[2] = test system: transient receptor potential cation channel C4 beta (TRPC4), mouse; assay: activators of mouse TRPC4 channel, confirmation, cell-based, second round, Fluo4, HEK293 TRPC4beta/mu-opioid, 1 µM (AID 2461;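 active = primary screen active and over 50% activation in each of two duplicate runs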;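 as to activation: 0% = wells without test compound as baseline of integrated fluorescence ratio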); details: Fluo4 calcium fluorescence, at 1 µM; stronger effect = higher value
[3] = test system: TRPC4 (transient receptor potential cation channel C4 beta), mouse; assay: positive allosteric modulators of mouse TRPC4, confirmation, cell-based, second round, Fluo-4, HEK293 TRPC4beta/mu-opioid, 1 µM (AID 2554;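 active = primary screen hit whose fluorescence ratio, in both repeats, exceeds the weak agonist control mean by 3 SD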); details: DAMGO EC20, Fluo-4 calcium flux, at 1 µM; stronger effect = higher value
[4] = test system: TRPC4 beta (transient receptor potential cation channel C4), mouse; assay: positive allosteric modulators of mouse TRPC4, confirmation, cell-based, Fluo-4, HEK293 TRPC4beta/mu-opioid (AID 2555;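 active = primary screen hit whose calcium fluorescence ratio, in both repeats, exceeds the weak agonist control mean by 3 SD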); details: DAMGO EC20, Fluo-4 calcium flux, at 10 µM; stronger effect = higher value
[5] = biological target: Short transient receptor potential channel 4 (Mus musculus) (UniProt Q9QUQ5); assay: inhibitors of mouse TRPC4 channel, confirmation, cell-based, Fluo4, HEK293 TRPC4beta/mu-opioid (AID 2636;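 active = calcium signal cut by more than 3 SD below the full-agonist control yet still positive, in both repeats and the earlier primary screen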); details: DAMGO, Fluo4 calcium flux, at 10 µM; stronger effect = higher value
Short transient receptor potential channel 4 (Mus musculus), sequence (Q9QUQ5 whole entry, looked up): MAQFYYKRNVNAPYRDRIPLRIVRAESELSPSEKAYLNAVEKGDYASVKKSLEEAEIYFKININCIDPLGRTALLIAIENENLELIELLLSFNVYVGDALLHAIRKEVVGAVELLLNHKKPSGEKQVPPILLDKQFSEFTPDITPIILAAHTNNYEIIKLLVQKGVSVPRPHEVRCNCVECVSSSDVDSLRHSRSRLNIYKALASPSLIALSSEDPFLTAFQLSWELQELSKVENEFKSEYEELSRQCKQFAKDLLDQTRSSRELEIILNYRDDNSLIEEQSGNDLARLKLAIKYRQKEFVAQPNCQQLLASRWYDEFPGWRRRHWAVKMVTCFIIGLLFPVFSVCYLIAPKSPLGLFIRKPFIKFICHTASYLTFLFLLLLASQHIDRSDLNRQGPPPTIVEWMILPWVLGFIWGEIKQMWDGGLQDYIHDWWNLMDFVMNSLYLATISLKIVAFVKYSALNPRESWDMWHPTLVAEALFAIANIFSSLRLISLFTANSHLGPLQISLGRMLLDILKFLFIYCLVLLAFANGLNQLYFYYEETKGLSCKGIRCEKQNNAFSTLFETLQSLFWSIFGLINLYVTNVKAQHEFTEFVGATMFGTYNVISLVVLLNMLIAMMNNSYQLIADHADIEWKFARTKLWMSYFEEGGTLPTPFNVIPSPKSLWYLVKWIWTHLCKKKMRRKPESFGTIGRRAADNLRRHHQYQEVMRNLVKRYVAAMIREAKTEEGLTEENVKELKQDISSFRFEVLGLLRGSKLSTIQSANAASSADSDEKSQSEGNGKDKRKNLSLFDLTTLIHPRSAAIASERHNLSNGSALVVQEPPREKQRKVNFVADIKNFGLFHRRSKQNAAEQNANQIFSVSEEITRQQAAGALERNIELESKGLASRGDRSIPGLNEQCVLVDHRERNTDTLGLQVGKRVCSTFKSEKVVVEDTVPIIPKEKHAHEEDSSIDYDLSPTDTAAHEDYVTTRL

[6] = biological target: Short transient receptor potential channel 4 (Mus musculus) (UniProt Q9QUQ5); assay: inhibitors of mouse TRPC4 channel, confirmation, cell-based, second round, Fluo4, HEK293 TRPC4beta/mu-opioid, 1 µM (AID 2637;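 active = calcium signal ratio cut to more than 3 SD under the fully stimulated control mean yet still positive, in both repeats and the primary screen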;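 as to inhibition: percent of integrated ratio relative to wells lacking test compound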); details: Fluo4 calcium flux, DAMGO, at 1 µM; stronger effect = higher value
[7] = biological target: Short transient receptor potential channel 4 (Mus musculus) (UniProt Q9QUQ5); assay: TRPC4 positive allosteric modulators, dose response, cell-based, HEK293 TRPC4/mu-opioid, Fluo-4 calcium, EC20 DAMGO (AID 434941;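 active = earlier screen potentiator hit that boosts the TRPC4 ion channel at some dose, with a dose response; inactive = no potentiation, no dose response, or not a prior hit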;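 also: calcium entry triggered by an EC20 dose of DAMGO at the co-expressed mu-opioid receptor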)
[8] = biological target: Short transient receptor potential channel 6 (Mus musculus) (UniProt Q61143); assay: inhibition of mouse TRPC6 channel, confirmation, selectivity assay for TRPC4 inhibitor project, cell-based, HEK293, membrane potential dye, duplicate (AID 434948;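 active = active in primary screen and both duplicates, each dropping signal beyond three positive-control SD with fluorescence still positive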); details: HEK293 TRPC6, membrane potential dye fluorescence, at 10 µM, stimulated with maximal-effect acetylcholine; stronger effect = higher value
Short transient receptor potential channel 6 (Mus musculus), sequence (Q61143 whole entry, looked up): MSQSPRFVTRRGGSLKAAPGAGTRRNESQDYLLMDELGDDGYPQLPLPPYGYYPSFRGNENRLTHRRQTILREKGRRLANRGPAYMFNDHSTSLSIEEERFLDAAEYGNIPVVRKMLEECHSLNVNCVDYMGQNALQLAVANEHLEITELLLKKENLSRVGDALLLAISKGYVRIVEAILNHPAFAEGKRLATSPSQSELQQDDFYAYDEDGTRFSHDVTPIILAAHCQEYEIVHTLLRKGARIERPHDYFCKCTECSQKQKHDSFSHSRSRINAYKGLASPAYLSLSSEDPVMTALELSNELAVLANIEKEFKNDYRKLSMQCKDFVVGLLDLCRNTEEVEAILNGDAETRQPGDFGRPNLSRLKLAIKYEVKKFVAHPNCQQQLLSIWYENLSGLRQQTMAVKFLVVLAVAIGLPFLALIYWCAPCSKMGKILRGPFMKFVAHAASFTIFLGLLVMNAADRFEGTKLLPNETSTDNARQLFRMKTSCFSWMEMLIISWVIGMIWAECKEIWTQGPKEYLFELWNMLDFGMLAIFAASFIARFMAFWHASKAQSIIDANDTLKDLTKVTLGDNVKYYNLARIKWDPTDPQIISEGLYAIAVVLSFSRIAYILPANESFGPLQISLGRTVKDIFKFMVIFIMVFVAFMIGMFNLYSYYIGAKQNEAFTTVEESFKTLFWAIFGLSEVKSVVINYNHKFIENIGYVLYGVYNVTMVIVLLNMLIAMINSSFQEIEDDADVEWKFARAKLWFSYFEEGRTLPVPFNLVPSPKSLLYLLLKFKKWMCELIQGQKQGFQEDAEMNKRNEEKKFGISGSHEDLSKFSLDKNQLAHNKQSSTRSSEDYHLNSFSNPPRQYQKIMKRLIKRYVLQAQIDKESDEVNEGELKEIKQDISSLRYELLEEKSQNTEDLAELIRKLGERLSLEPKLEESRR

[9] = biological target: Short transient receptor potential channel 6 (Mus musculus) (UniProt Q61143); assay: activation of mouse TRPC6 channel, confirmation, selectivity assay for TRPC4 activator project, cell-based, HEK293, membrane potential dye, duplicate (AID 434950;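 active = membrane potential signal rise above negative control mean plus 3 SD in both duplicates, also active in the earlier TRPC4 screen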;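 as to activation: 0% = buffer only wells and 100% = acetylcholine maximal-effect wells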); details: HEK293 TRPC6, membrane potential fluorescence, at 10 µM; stronger effect = higher value
[10] = biological target: Short transient receptor potential channel 6 (Mus musculus) (UniProt Q61143); assay: TRPC6 potentiation by TRPC4 potentiator hits, confirmation, selectivity assay for TRPC4 potentiator project, HEK293 cells, membrane potential dye, duplicate (AID 434952;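 active = compound raising the membrane signal above positive-control mean plus 3 SD in both repeats, and a primary screen hit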); details: HEK293 TRPC6, membrane potential dye fluorescence, at 10 µM, maximal acetylcholine added after compound; stronger effect = higher value
[11] = biological target: Short transient receptor potential channel 4 (Mus musculus) (UniProt Q9QUQ5); assay: calcium flux activators in TRPC4/5HT1a cells, counter-screen for TRPC4 activator project, cell-based, second counter screen, HEK293 TRPC4/5HT1a, Fluo-4 (AID 434977;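 active = calcium signal rise above buffer-control mean plus 5 SD in both duplicates, and also a hit in the primary screen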;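 as to activation: plate controls were assay buffer for no effect and maximal serotonin response for full effect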); details: Fluo-4 calcium flux, at 10 µM; stronger effect = higher value
[12] = calcium flux inhibitors in TRPC4/5HT1a cells, confirmation, counter-screen for TRPC4 inhibitor project, cell-based, second counter screen, HEK293 TRPC4/5HT1a, Fluo-4 (AID 434978;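 active = primary screen active whose calcium signal fell more than 3 SD beyond the full-serotonin control mean in both duplicate plates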;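 as to outcome: serotonin given first at submaximal then at maximal dose after compound preincubation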); details: Fluo-4 calcium flux, at 10 µM, serotonin added to trigger calcium flux; stronger effect = higher value
[13] = test system: TRPC4 (mouse), co-expressed with 5HT1a in HEK293; assay: calcium flux potentiators in TRPC4/5HT1a cells, confirmation, counter-screen for TRPC4 potentiator project, cell-based, second counter screen, HEK293 TRPC4/5HT1a, Fluo-4 (AID 434979;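 active = signal rise over 3 SD above mean of control wells given weak agonist, in both repeats and first screen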); details: Fluo-4 calcium flux, at 10 µM, serotonin added at its EC20 dose; stronger effect = higher value
[14] = calcium flux activation in mu-opioid HEK293 cells, confirmation, counter-screen for TRPC4 activator project, cell-based, HEK293 mu-opioid receptor line (AID 449723;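 active = hit in primary screen, with calcium signal over 5 SD above buffer well mean in both duplicates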;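 also: counter screen cells carry the mu-opioid receptor alone and lack TRPC4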); details: Fluo-4 calcium fluorescence, at 10 µM; stronger effect = higher value
[15] = calcium flux enhancement in mu-opioid HEK293 cells, confirmation, counter-screen for TRPC4 allosteric potentiator project, cell-based, HEK293 mu-opioid receptor line (AID 449724;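 active = calcium signal rise more than 3 SD above the low-dose agonist control mean, in both duplicate plates and the primary screen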); details: Fluo-4 calcium flux, at 10 µM, compound added before EC20 DAMGO stimulus; stronger effect = higher value

COc1ccc(/C=C/C(=O)Nc2ccccc2C(=O)NCC(c2ccc(OC)cc2)N(C)C)cc1 (stereo not given)
active: inhibition [5] 101% | inhibition [6] 81%
inactive: outcome [1] | outcome [2] | outcome [3] | outcome [4] | outcome [7] | outcome [8] | outcome [9] | outcome [10] | outcome [11] | outcome [12] | outcome [13] | outcome [14] | outcome [15]

CN(C)C1(CNC(=O)CC(NC(=O)c2ccccc2Cl)c2ccccc2)CCCCC1 (stereo not given)
inactive: outcome [1] | outcome [2] | outcome [3] | outcome [4] | outcome [7] | outcome [8] | outcome [10] | outcome [11] | outcome [12] | outcome [13] | outcome [14] | outcome [15]
active: inhibition [5] 88% | inhibition [6] 78% | activation [9] 44.5%

CCc1ccc(C(CNc2nc(C(F)(F)F)nc3ccccc23)N(C)C)cc1 (stereo not given)
inactive: outcome [1] | outcome [2] | outcome [3] | outcome [4] | outcome [5] | outcome [6] | outcome [7] | outcome [8] | outcome [9] | outcome [10] | outcome [11] | outcome [12] | outcome [13] | outcome [14] | outcome [15]

COc1cccc(CC2(CO)CCCN(Cc3ccccc3-c3ccco3)C2)c1 (stereo not given)
active: inhibition [6] 42% | activation [9] 47%
inactive: outcome [1] | outcome [2] | outcome [3] | outcome [4] | outcome [5] | outcome [7] | outcome [8] | outcome [10] | outcome [11] | outcome [12] | outcome [13] | outcome [14] | outcome [15]

CCCCC(c1nnnn1CC1CCCO1)N1CCN(Cc2ccccc2)CC1 (stereo not given)
inactive: outcome [1] | outcome [2] | outcome [3] | outcome [4] | outcome [6] | outcome [7] | outcome [8] | outcome [10] | outcome [11] | outcome [12] | outcome [13] | outcome [14] | outcome [15]
active: inhibition [5] 84% | activation [9] 64.5%

O=C(NC1CC1)C1=C[C@H](C2CCCCC2)C[C@H](OCc2ccc(CO)cc2)O1
active: activation [1] 337% | inhibition [5] 75% | activation [9] 41% | activation [11] 131% | inhibition [12] 9.94%
inactive: outcome [2] | outcome [3] | outcome [4] | outcome [6] | outcome [7] | outcome [8] | outcome [10] | outcome [13] | outcome [14] | outcome [15]

Cc1ccccc1OCC(O)Cn1c(=N)n(Cc2ccccc2)c2ccccc21 (stereo not given)
inactive: outcome [2] | outcome [3] | outcome [4] | outcome [6] | outcome [7] | outcome [10] | outcome [13] | outcome [15]
active: activation [1] 70% | inhibition [5] 84% | inhibition [8] 39.5% | activation [9] 52.5% | activation [11] 9.48% | inhibition [12] 38% | activation [14] 18.7%

CC(C)(C)c1ccc(C(=O)NC(=S)NNC(=O)COc2ccccc2)cc1
active: inhibition [5] 78% | activation [11] 16.6% | inhibition [12] 27.8%
inactive: outcome [1] | outcome [2] | outcome [3] | outcome [4] | outcome [6] | outcome [7] | outcome [8] | outcome [9] | outcome [10] | outcome [13] | outcome [14] | outcome [15]

CCOC(=O)C1(CCc2ccccc2)CCN(Cc2ccc(O)cc2)CC1
inactive: outcome [1] | outcome [2] | outcome [3] | outcome [4] | outcome [6] | outcome [7] | outcome [8] | outcome [10] | outcome [11] | outcome [12] | outcome [13] | outcome [14] | outcome [15]
active: inhibition [5] 88% | activation [9] 69%

C/C(=N/NC(=O)c1ccc(Cn2cccn2)o1)c1cccc(NC(=O)c2ccncc2)c1
inactive: outcome [2] | outcome [3] | outcome [4] | outcome [6] | outcome [7] | outcome [8] | outcome [10] | outcome [12] | outcome [13] | outcome [14] | outcome [15]
active: activation [1] 100% | inhibition [5] 97% | activation [9] 49% | activation [11] 11.3%

Cc1ccc(C2(O)CN(c3ccccc3)C3=[N+]2CCS3)cc1 (stereo not given)
active: inhibition [5] 97% | inhibition [6] 79% | activation [9] 48%
inactive: outcome [1] | outcome [2] | outcome [3] | outcome [4] | outcome [7] | outcome [8] | outcome [10] | outcome [11] | outcome [12] | outcome [13] | outcome [14] | outcome [15]

CN(C)C(CNC(=O)Cc1cccc(C(F)(F)F)c1)c1ccccc1 (stereo not given)
inactive: outcome [3] | outcome [4] | outcome [5] | outcome [6] | outcome [7] | outcome [8] | outcome [10] | outcome [11] | outcome [12] | outcome [13] | outcome [14] | outcome [15]
active: activation [1] 129% | activation [2] 142% | activation [9] 31%

CN(C)CCN(C(=O)C1CCCCC1)c1nc2cc3c(cc2s1)OCO3
active: inhibition [5] 75%
inactive: outcome [1] | outcome [2] | outcome [3] | outcome [4] | outcome [6] | outcome [7] | outcome [8] | outcome [9] | outcome [10] | outcome [11] | outcome [12] | outcome [13] | outcome [14] | outcome [15]

CN(C)C(CNC(=O)c1cc2ccccc2oc1=O)c1ccccc1 (stereo not given)
active: activation [1] 65% | inhibition [6] 76%
inactive: outcome [2] | outcome [3] | outcome [4] | outcome [5] | outcome [7] | outcome [8] | outcome [9] | outcome [10] | outcome [11] | outcome [12] | outcome [13] | outcome [14] | outcome [15]

Cc1ccc(COn2c(-c3ccc(Cl)cc3Cl)nc3ncccc32)cc1
inactive: outcome [1] | outcome [2] | outcome [3] | outcome [4] | outcome [5] | outcome [6] | outcome [7] | outcome [8] | outcome [10] | outcome [11] | outcome [12] | outcome [13] | outcome [14] | outcome [15]
active: activation [9] 46%
